The source made the active and inactive calls. Unless noted, how the calls were made is not given here.
Assays:
[1] = anti-His antibody binders, primary screen, artefact control for SMM control protein annotation, biochemical, small-molecule microarray, 635 nm fluorescence (AID 1128); conditions: anti-His Alexa647 antibody binding, higher = more signal;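 further: score merges feature fluorescence with signal-to-noise for each printed compound spot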
[2] = tested on: Human papillomavirus type 1a E7 protein (residues 1-88); assay: HPV1a E7 small-molecule binders, primary screen, biochemical, small-molecule microarray, residues 1-88, 635 nm (AID 1129); conditions: small-molecule microarray binding, fluorescence 635 nm; higher = more signal
[3] = target: Focal adhesion kinase 1 (Homo sapiens) (UniProt Q05397); assay: small-molecule microarray binders of FAK, primary screen, biochemical, 635/667 nm fluorescence, BSA, DTT (AID 1130); conditions: PTK2 binding, 635 nm fluorescence, higher = more signal;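 further: composite of spot emission at 667 nm and signal to noise over triplicate slides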
Chain of Focal adhesion kinase 1 (Homo sapiens) (Q05397 whole entry, looked up): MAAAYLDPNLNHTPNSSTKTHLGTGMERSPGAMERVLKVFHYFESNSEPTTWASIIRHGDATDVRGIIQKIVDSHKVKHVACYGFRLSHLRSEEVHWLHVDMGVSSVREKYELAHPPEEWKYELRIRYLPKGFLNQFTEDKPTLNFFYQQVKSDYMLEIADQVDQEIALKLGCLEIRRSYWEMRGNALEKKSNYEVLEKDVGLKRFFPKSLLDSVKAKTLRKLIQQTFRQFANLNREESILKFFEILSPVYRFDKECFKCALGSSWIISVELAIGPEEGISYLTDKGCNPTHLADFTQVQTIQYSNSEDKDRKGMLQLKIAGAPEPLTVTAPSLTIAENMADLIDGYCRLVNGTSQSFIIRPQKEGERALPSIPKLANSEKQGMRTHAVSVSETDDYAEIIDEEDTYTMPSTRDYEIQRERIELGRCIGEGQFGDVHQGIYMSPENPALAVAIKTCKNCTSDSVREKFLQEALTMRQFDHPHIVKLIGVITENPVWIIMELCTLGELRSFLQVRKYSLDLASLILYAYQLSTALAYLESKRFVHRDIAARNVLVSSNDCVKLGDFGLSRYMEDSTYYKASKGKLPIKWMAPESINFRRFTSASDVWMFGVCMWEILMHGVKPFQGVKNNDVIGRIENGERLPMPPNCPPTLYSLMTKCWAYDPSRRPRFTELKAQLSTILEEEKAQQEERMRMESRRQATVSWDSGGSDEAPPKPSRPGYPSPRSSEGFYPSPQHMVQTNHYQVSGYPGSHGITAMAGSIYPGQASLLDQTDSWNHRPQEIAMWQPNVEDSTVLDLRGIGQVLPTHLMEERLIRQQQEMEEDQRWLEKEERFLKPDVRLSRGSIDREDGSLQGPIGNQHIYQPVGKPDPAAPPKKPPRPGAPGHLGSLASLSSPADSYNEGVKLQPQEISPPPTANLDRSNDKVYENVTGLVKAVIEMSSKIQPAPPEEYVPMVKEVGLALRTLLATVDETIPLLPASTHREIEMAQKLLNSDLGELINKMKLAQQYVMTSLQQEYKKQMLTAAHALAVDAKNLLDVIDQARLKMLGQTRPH

[4] = tested on: Fibrinogen (Alexa647-labelled); assay: fibrinogen binders on compound microarrays, profiling panel, artefact control for SMM control-protein annotation, biochemical, small-molecule microarray, 635/667 nm fluorescence (AID 1131); conditions: fibrinogen-A647 binding fluorescence, higher = more signal;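 further: z-score merges 667 nm fluorescence with per-spot signal-to-noise over triplicate slides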
[5] = target: Follistatin (Homo sapiens) (UniProt P19883); assay: follistatin binders on small-molecule microarrays, primary screen, biochemical, small-molecule microarray, 635/667 nm fluorescence (AID 1132); conditions: FST binding, 635 nm fluorescence, higher = more signal
Chain of Follistatin (Homo sapiens) (P19883 whole entry, looked up): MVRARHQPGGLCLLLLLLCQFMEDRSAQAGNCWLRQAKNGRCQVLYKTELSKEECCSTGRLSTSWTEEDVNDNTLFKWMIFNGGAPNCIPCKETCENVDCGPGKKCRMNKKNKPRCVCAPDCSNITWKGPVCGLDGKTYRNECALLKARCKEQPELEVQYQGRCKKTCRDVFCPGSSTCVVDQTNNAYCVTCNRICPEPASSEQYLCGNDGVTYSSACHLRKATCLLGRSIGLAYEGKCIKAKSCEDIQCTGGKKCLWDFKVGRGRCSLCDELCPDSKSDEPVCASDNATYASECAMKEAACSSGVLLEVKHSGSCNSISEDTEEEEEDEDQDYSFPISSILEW

[6] = target: Fibroblast growth factor 2 (Homo sapiens) (UniProt P09038); assay: FGF2 binders on small-molecule microarrays, primary screen, biochemical, small-molecule microarray, 635/667 nm fluorescence (AID 1133); conditions: small-molecule microarray binding, FGF2, fluorescence 635/667; higher = more signal
Chain of Fibroblast growth factor 2 (Homo sapiens) (P09038 whole entry, looked up): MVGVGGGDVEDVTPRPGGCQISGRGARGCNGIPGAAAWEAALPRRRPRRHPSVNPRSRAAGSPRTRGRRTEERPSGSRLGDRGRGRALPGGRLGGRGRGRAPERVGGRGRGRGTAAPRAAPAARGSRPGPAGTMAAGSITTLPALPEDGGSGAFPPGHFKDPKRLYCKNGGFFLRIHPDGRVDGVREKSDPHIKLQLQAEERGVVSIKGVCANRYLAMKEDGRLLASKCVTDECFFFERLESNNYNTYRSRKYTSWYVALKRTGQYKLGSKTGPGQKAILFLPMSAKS

[7] = mitochondrial membrane potential change in A549 cells, profiling panel, cell-based, JC-1 fluorescence, basal, 24 h, 100 nL (AID 1138); conditions: higher = more signal;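 further: A549 lung adenocarcinoma cells under basal conditions with no added stimulus; test concentration not given here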
Lefty1 = Lefty1 binders on small-molecule microarrays, primary screen, biochemical, small-molecule microarray, 635/667 nm fluorescence (AID 1139); conditions: small-molecule microarray binding, fluorescence 635/667; higher = more signal
[8] = tested on: wheat germ agglutinin (Triticum aestivum), Alexa647-labelled; assay: wheat germ agglutinin binders on compound microarrays, profiling panel, artefact control for SMM control-protein annotation, biochemical, small-molecule microarray, 635/667 nm fluorescence (AID 1140); conditions: WGA-A647 binding, 635 nm fluorescence, higher = more signal;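 further: score merges 667 nm feature emission with signal to noise over triplicate slides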
[9] = target: Luciferin 4-monooxygenase (Photinus pyralis) (UniProt P08659); assay: firefly luciferase enzyme inhibitors, primary screen, biochemical, luminescence, purified enzyme, 2006 set (AID 1141); conditions: SteadyGlo luminescence, 30 min, higher = more signal, called active from +8 up or from −8 down;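 further: cell-free assay with purified firefly luciferase at 100 ng per well in PBS; test concentration not given here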
Chain of Luciferin 4-monooxygenase (Photinus pyralis) (P08659 whole entry, looked up): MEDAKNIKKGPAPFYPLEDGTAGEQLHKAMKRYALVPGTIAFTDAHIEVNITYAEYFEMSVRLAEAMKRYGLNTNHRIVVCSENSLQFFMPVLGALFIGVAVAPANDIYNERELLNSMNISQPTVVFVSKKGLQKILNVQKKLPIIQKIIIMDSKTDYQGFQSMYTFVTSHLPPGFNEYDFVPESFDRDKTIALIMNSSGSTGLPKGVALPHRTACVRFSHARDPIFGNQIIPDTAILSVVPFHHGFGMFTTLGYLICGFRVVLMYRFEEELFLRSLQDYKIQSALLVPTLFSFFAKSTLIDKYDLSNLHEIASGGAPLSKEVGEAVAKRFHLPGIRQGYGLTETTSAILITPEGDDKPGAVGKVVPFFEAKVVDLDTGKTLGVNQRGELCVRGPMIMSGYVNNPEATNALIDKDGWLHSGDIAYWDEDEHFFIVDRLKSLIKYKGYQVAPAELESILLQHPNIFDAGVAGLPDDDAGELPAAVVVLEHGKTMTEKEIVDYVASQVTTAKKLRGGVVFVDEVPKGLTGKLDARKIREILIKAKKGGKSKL

[10] = tested on: Wnt5a (protein binding on small-molecule microarray); assay: Wnt5a binders on small-molecule microarray, primary screen, biophysical, 635/667 nm fluorescence (AID 1142); conditions: 635 nm fluorescence, higher = more signal;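 further: fluorescence read at 667 nm with signal to noise per printed feature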
[11] = cell viability in Huh7 cells, primary screen, cytotoxicity control for HCV replication inhibitor project, CellTiter-Glo luminescence, basal, 48 h (AID 1143); conditions: Huh7 HCV replicon, higher = more signal, called active from +8 up or from −8 down;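 further: Huh7 hepatoma cells carrying a hepatitis C replication reporter with no stimulus; test concentration not given here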
[12] = P. aeruginosa biofilm formation inhibitors, primary screen, PAO1 strain, BacTiter-Glo luminescence, LB-PBS (AID 1144); conditions: 12 h, higher = more signal
[13] = CREB reporter modulators without forskolin, primary screen, cell-based, PC12, CRE-LacZ reporter, unstimulated (AID 1145); conditions: no forskolin, luminescence, 4.5 h, higher = more signal, called active from +8 up or from −8 down
[14] = CREB reporter modulators under forskolin, primary screen, cell-based, PC12, CRE-LacZ reporter, forskolin-stimulated (AID 1146); conditions: luminescence, 4.5 h, higher = more signal, called active from +8 up or from −8 down;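 further: PC12 cells with 6xCRE LacZ reporter stimulated by forskolin 10 µM; beta-galactosidase reporter signal reflecting CREB driven transcription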
[15] = target: Streptavidin (Streptomyces avidinii) (UniProt P22629); assay: streptavidin binders on small-molecule microarray, primary screen, artefact control for SMM compound annotation, biophysical, 635/667 nm fluorescence (AID 1147); conditions: streptavidin binding, higher = more signal;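 further: signal reflects streptavidin binding to arrayed compounds as a control protein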
Chain of Streptavidin (Streptomyces avidinii) (P22629 whole entry, looked up): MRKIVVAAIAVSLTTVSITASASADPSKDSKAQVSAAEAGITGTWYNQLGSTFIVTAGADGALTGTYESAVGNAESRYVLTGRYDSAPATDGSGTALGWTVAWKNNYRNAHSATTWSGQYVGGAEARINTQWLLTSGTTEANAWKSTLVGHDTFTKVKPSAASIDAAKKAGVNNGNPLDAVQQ

[16] = small-molecule binders of probe aInhba, primary screen, biochemical, small-molecule microarray, 635/667 nm fluorescence (AID 1148); conditions: higher = more signal;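 further: score merges 667nm spot fluorescence with signal-to-noise for antibody binding to printed compounds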
Torsin-1A (Homo sapiens) [17] = target: Torsin-1A (Homo sapiens) (UniProt O14656); assay: torsin A binders from cell lysate, primary screen, small-molecule microarray, wild-type, 635/667 nm (AID 1149); conditions: COS7 hTOR1A-WT lysate, 635 nm fluorescence, higher = more signal
Chain of Torsin-1A (Homo sapiens) (O14656 whole entry, looked up): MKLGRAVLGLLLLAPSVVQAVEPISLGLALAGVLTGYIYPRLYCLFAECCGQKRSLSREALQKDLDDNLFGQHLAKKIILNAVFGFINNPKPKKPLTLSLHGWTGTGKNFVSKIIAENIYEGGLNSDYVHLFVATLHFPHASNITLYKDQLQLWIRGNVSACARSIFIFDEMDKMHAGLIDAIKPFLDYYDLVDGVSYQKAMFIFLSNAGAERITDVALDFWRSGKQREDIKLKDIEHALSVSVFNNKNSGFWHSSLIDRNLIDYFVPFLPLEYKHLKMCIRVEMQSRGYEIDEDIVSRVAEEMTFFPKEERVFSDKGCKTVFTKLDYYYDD

Torsin-1A (Homo sapiens) [18] = target: Torsin-1A (Homo sapiens) (UniProt O14656); assay: small-molecule binders of mutant TOR1A in lysate, primary screen, cell lysate, small-molecule microarray, COS7 lysate, 635/667 nm fluorescence (AID 1150); conditions: COS7 hTOR1A mutant lysate, 635 nm fluorescence, higher = more signal;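 further: score pools 667 nm emission and signal to noise measuring lysate protein binding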
[19] = tested on: Sonic hedgehog protein (Shh); assay: small-molecule binders of Shh protein, primary screen, biochemical, small-molecule microarray, 635/667 nm fluorescence (AID 1151); conditions: small-molecule microarray binding, 635 nm fluorescence; higher = more signal;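 further: Shh protein binding to compounds spotted on small-molecule microarray slides; score combines spot fluorescence intensity with signal-to-noise across triplicate slides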

## C=CCN1C(=O)[C@]2(Cc3ccccc31)N=C(c1ccc(OCCCO)cc1)O[C@@H]2c1ccccc1
[1]
  composite z-score: 0.599
[2]
  composite z-score: 1.22
[3]
  composite z-score: 0.436
[4]
  composite z-score: 0.585
[5]
  composite z-score: 1.36
[6]
  composite z-score: 1.65
[7]
  z-score: 0.188
Lefty1
  composite z-score: 0.366
[8]
  composite z-score: 0.322
[9]
  z-score: -1.39 (inactive)
[10]
  composite z-score: 1.2
[11]
  z-score: -3.54 (inactive)
[12]
  z-score: -0.324 (inactive)
[13]
  z-score: -0.146 (inactive)
[14]
  z-score: -0.436 (inactive)
[15]
  composite z-score: 0.586
[16]
  composite z-score: -0.0645
Torsin-1A (Homo sapiens) [17]
  composite z-score: 0.154
Torsin-1A (Homo sapiens) [18]
  composite z-score: 0.512
[19]
  composite z-score: 0.308

## O=C(CS)NCCCCCCNC(=O)[C@H]1C[C@H]2C(=O)N3CCC[C@H]3C(=O)N2[C@H]1c1ccc(O)cc1
[1]
  composite z-score: 1.81
[2]
  composite z-score: 0.828
[3]
  composite z-score: 0.163
[4]
  composite z-score: 0.702
[5]
  composite z-score: 1.37
[6]
  composite z-score: 1.34
[7]
  z-score: -0.708
Lefty1
  composite z-score: 1.16
[8]
  composite z-score: 0.681
[9]
  z-score: 0.102 (inactive)
[10]
  composite z-score: -0.161
[11]
  z-score: -0.514 (inactive)
[12]
  z-score: -0.256 (inactive)
[13]
  z-score: 0.675 (inactive)
[14]
  z-score: 0.465 (inactive)
[15]
  composite z-score: -0.322
[16]
  composite z-score: -0.05
Torsin-1A (Homo sapiens) [17]
  composite z-score: 0.624
Torsin-1A (Homo sapiens) [18]
  composite z-score: 0.947
[19]
  composite z-score: 1.8

## CC1CC/C=C\[C@H]2OC34C=CCN(c5ccc6ccccc6c5)C(=O)[C@H]3N(CCCCCO)C(=O)[C@@H]4C2C(=O)O1 (stereo not given in full)
[1]
  composite z-score: -0.946
[2]
  composite z-score: -0.824
[3]
  composite z-score: -0.673
[4]
  composite z-score: -2.2
[5]
  composite z-score: -1.02
[6]
  composite z-score: -1.65
[7]
  z-score: 0.987
Lefty1
  composite z-score: -0.994
[8]
  composite z-score: -0.0369
[9]
  z-score: -0.391 (inactive)
[10]
  composite z-score: -1.12
[11]
  z-score: 0.385 (inactive)
[12]
  z-score: 0.669 (inactive)
[13]
  z-score: 0.333 (inactive)
[14]
  z-score: -0.233 (inactive)
[15]
  composite z-score: -1.72
[16]
  composite z-score: -0.233
Torsin-1A (Homo sapiens) [17]
  composite z-score: -1.03
Torsin-1A (Homo sapiens) [18]
  composite z-score: -1.19
[19]
  composite z-score: -1.18

## NC(=O)NCC#Cc1ccc2c(c1)[C@]1(C(=O)N2)[C@H](c2ccccc2OCCO)N2[C@H](c3ccccc3)[C@H](c3ccccc3)OC(=O)[C@H]2[C@@H]1C(=O)N1CCCCCCC1
[1]
  composite z-score: 0.443
[2]
  composite z-score: 1.25
[3]
  composite z-score: 2.2
[4]
  composite z-score: 0.505
[5]
  composite z-score: 1.37
[6]
  composite z-score: 0.927
[7]
  z-score: -0.724
Lefty1
  composite z-score: 0.912
[8]
  composite z-score: 1.46
[9]
  z-score: -0.87 (inactive)
[10]
  composite z-score: 0.723
[11]
  z-score: -1.57 (inactive)
[12]
  z-score: 0.433 (inactive)
[13]
  z-score: 0.802 (inactive)
[14]
  z-score: 0.109 (inactive)
[15]
  composite z-score: 2.48
[16]
  composite z-score: 1.88
Torsin-1A (Homo sapiens) [17]
  composite z-score: 2.04
Torsin-1A (Homo sapiens) [18]
  composite z-score: 1.28
[19]
  composite z-score: 1.05

## COCCOC(=O)N1C(=O)[C@@]2(c3cc(C#CCCO)ccc31)[C@H](C(=O)NC[C@H](O)c1ccccc1)[C@H]1C(=O)O[C@H](c3ccccc3)[C@H](c3ccccc3)N1[C@@H]2c1ccc(OCCO)cc1
[1]
  composite z-score: 0.714
[2]
  composite z-score: 1.18
[3]
  composite z-score: 1
[4]
  composite z-score: 0.951
[5]
  composite z-score: 1.28
[6]
  composite z-score: 1.24
[7]
  z-score: -1.27
Lefty1
  composite z-score: 1.42
[8]
  composite z-score: 0.246
[9]
  z-score: -1.09 (inactive)
[10]
  composite z-score: 0.041
[11]
  z-score: -3.14 (inactive)
[12]
  z-score: -1.71 (inactive)
[13]
  z-score: -1.97 (inactive)
[14]
  z-score: -1.18 (inactive)
[15]
  composite z-score: 0.738
[16]
  composite z-score: 0.0444
Torsin-1A (Homo sapiens) [17]
  composite z-score: 0.269
Torsin-1A (Homo sapiens) [18]
  composite z-score: 0.126
[19]
  composite z-score: 1.85

## C=CCCN(CC#C[C@H]1Oc2ccccc2S(=O)(=O)N2CCC[C@@H]12)S(=O)(=O)c1ccc(C)cc1
[1]
  composite z-score: 0.881
[2]
  composite z-score: 0.136
[3]
  composite z-score: 0.172
[4]
  composite z-score: -0.348
[5]
  composite z-score: 0.546
[6]
  composite z-score: 1.22
[7]
  z-score: 0.957
Lefty1
  composite z-score: 0.317
[8]
  composite z-score: -0.0231
[9]
  z-score: -0.291 (inactive)
[10]
  composite z-score: 0.264
[11]
  z-score: -1.57 (inactive)
[12]
  z-score: 0.592 (inactive)
[13]
  z-score: 0.761 (inactive)
[14]
  z-score: 3.31 (inactive)
[15]
  composite z-score: -0.198
[16]
  composite z-score: -0.0471
Torsin-1A (Homo sapiens) [17]
  composite z-score: 0.554
Torsin-1A (Homo sapiens) [18]
  composite z-score: -0.109
[19]
  composite z-score: 0.624

## NC(=O)NCC#Cc1ccc2c(c1)[C@]1(C(=O)N2)[C@H](c2ccc(O)cc2)N2[C@H](c3ccccc3)[C@H](c3ccccc3)OC(=O)[C@H]2[C@@H]1C(=O)N1CCN(c2ncccn2)CC1
[1]
  composite z-score: 1.05
[2]
  composite z-score: 0.855
[3]
  composite z-score: -0.75
[4]
  composite z-score: 0.486
[5]
  composite z-score: 0.743
[6]
  composite z-score: -0.0346
[7]
  z-score: -1.1
Lefty1
  composite z-score: -0.112
[8]
  composite z-score: 0.297
[9]
  z-score: -1.43 (inactive)
[10]
  composite z-score: 0.0724
[11]
  z-score: 0.449 (inactive)
[12]
  z-score: 0.185 (inactive)
[13]
  z-score: 1.21 (inactive)
[14]
  z-score: 0.128 (inactive)
[15]
  composite z-score: 0.0219
[16]
  composite z-score: 0.181
Torsin-1A (Homo sapiens) [17]
  composite z-score: -0.219
Torsin-1A (Homo sapiens) [18]
  composite z-score: 0.412
[19]
  composite z-score: -0.37

## CC(=O)N1Cc2ccccc2C[C@@]2(N=C(c3ccc(OCCCO)cc3)O[C@H]2c2ccccc2)C1=O
[1]
  composite z-score: 2.65
[2]
  composite z-score: 1.17
[3]
  composite z-score: 0.52
[4]
  composite z-score: 0.657
[5]
  composite z-score: 1.41
[6]
  composite z-score: 1.66
[7]
  z-score: 0.592
Lefty1
  composite z-score: 0.63
[8]
  composite z-score: 1.1
[9]
  z-score: -2.32 (inactive)
[10]
  composite z-score: 0.604
[11]
  z-score: -4.03 (inactive)
[12]
  z-score: -0.519 (inactive)
[13]
  z-score: 1.53 (inactive)
[14]
  z-score: -0.634 (inactive)
[15]
  composite z-score: 0.326
[16]
  composite z-score: 0.482
Torsin-1A (Homo sapiens) [17]
  composite z-score: 0.513
Torsin-1A (Homo sapiens) [18]
  composite z-score: 1.17
[19]
  composite z-score: 1.69

## O=c1cccc(-c2ccc3ccccc3c2)o1
[1]
  composite z-score: -0.829
[2]
  composite z-score: -0.788
[3]
  composite z-score: -0.179
[4]
  composite z-score: -0.656
[5]
  composite z-score: 0.305
[6]
  composite z-score: -0.276
[7]
  z-score: 1.14
Lefty1
  composite z-score: -0.123
[8]
  composite z-score: -0.276
[9]
  z-score: -2.88 (inactive)
[10]
  composite z-score: -0.0955
[11]
  z-score: -2.3 (inactive)
[12]
  z-score: 0.787 (inactive)
[13]
  z-score: 0.425 (inactive)
[14]
  z-score: 0.0815 (inactive)
[15]
  composite z-score: 0.351
[16]
  composite z-score: -0.025
Torsin-1A (Homo sapiens) [17]
  composite z-score: -0.0735
Torsin-1A (Homo sapiens) [18]
  composite z-score: -0.0223
[19]
  composite z-score: 0.27

Source: PubChem BioAssay
